From PubChem BioAssay (NCI)
About 79,000 compounds went through this panel and 15% of them were active in at least one assay; those are over-represented in the sample as a whole. Calls of active or inactive are those of the source. No stated cut-off is given here; in the data, active means growth inhibition above about 70%; inactive means the rest.

What was measured:
[1] = NCI Yeast Anticancer Drug Screen. Data for the rad50 strain (AID 155);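 further: 0% = growth of vehicle-only cultures of the same strain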; conditions: S. cerevisiae rad50 strain growth inhibition, stronger effect = higher value
Procedure, shortened: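 DNA repair mutant yeast, compound exposure, growth read-out; inhibition is taken relative to vehicle.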

[2] = NCI Yeast Anticancer Drug Screen. Data for the mec2-1 strain (AID 157); conditions: S. cerevisiae mec2-1 strain, stronger effect = higher value
Procedure, shortened: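 Compounds were applied to mec2-1 yeast cells. Their growth was then compared with that of vehicle-treated cultures to give growth inhibition.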

[3] = NCI Yeast Anticancer Drug Screen. Data for the sgs1 mgt1 strain (AID 161);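 further: 0% = growth of cultures given vehicle only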; conditions: S. cerevisiae sgs1 mgt1 strain, stronger effect = higher value
Procedure, shortened: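 This yeast growth screen uses a strain with defined DNA-repair lesions; compound-treated growth is compared with vehicle-treated growth.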

[4] = NCI Yeast Anticancer Drug Screen. Data for the cln2 rad14 strain (AID 165);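 further: 0% = growth equal to vehicle treated cultures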; conditions: S. cerevisiae cln2 rad14 strain, stronger effect = higher value
Procedure, shortened: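 Strain: cln2 rad14 yeast, altered in cell cycle control and DNA damage repair. Read-out: growth inhibition vs vehicle.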

[5] = NCI Yeast Anticancer Drug Screen. Data for the bub3 strain (AID 167); conditions: S. cerevisiae bub3 mutant strain, stronger effect = higher value
Procedure, shortened: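 In this screen, a yeast mutant lacking normal mitotic checkpoint function is challenged with compound. Relative growth versus vehicle gives the inhibition value.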

[6] = NCI Yeast Anticancer Drug Screen. Data for the mlh1 rad18 strain (AID 175); conditions: S. cerevisiae mlh1 rad18 strain growth inhibition, stronger effect = higher value
Procedure, shortened: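 A repair-deficient yeast strain is exposed to test compound, and growth is scored relative to vehicle-treated controls.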

[7] = at 5.0 µM (retest, dose inferred, filed as 0.5)
[8] = at 50.0 µM (retest, dose inferred, filed as 5.0)

Measured: growth inhibition

COc1ccc(CCBr)cc1
inactive: [1]; [7] -1% | [1]; [8] -17% | [1]; at 50.0 µM 14.7% | [2]; [7] -23% | [2]; [8] -13% | [2]; at 50.0 µM 14% | [3]; [7] -15% | [3]; [8] -7% | [3]; at 50.0 µM 22.2% | [4]; [7] 17% | [4]; [8] -1% | [4]; at 50.0 µM 0.5% | [5]; [7] -17% | [5]; [8] -7% | [5]; at 50.0 µM 18.1% | [6]; [7] -27% | [6]; [8] -41% | [6]; at 50.0 µM 15.2%

COc1ccc(C(=O)[O][Sn]([c]2ccccc2)([c]2ccccc2)[c]2ccccc2)c(OC)c1OC
active: [1]; [7] 100% | [1]; [8] 99% | [1]; at 50.0 µM 98.7% | [2]; [7] 100% | [2]; [8] 100% | [2]; at 50.0 µM 99.1% | [3]; [7] 99% | [3]; [8] 99% | [3]; at 50.0 µM 98.8% | [4]; [7] 99% | [4]; [8] 99% | [4]; at 50.0 µM 88.2% | [5]; [7] 100% | [5]; [8] 100% | [5]; at 50.0 µM 98.9% | [6]; [7] 99% | [6]; [8] 99% | [6]; at 50.0 µM 98.4%

COC(=S)S
inactive: [1]; [7] 3% | [1]; [8] 1% | [1]; at 50.0 µM 41.9% | [2]; [7] -2% | [2]; [8] 0% | [2]; at 50.0 µM 18.7% | [3]; [7] 5% | [3]; [8] 0% | [3]; at 50.0 µM -11.4% | [4]; [7] -4% | [4]; [8] -2% | [4]; at 50.0 µM -45.5% | [5]; [7] -3% | [5]; [8] -5% | [5]; at 50.0 µM 15.6% | [6]; [7] 1% | [6]; [8] 6% | [6]; at 50.0 µM -24.7%

CCCCCCCCCCCCCCCC(=O)NCCN(C)C
active: [1]; [8] 98% | [1]; at 50.0 µM 98.7% | [2]; [8] 99% | [2]; at 50.0 µM 97% | [3]; [8] 98% | [4]; [8] 99% | [4]; at 50.0 µM 88.8% | [5]; [8] 99% | [5]; at 50.0 µM 97% | [6]; [8] 98% | [6]; at 50.0 µM 98.8%
inactive: [1]; [7] -2% | [2]; [7] -2% | [3]; [7] 23% | [3]; at 50.0 µM 56.8% | [4]; [7] -3% | [5]; [7] -5% | [6]; [7] 1%

COc1ccc2nc3cccc([N+](=O)[O-])c3c(NCCO)c2c1
inactive: [4]; [7] 68% | [5]; [7] 24%
active: [1]; [7] 75% | [1]; [8] 95% | [1]; at 50.0 µM 86.6% | [2]; [7] 78% | [2]; [8] 98% | [2]; at 50.0 µM 90% | [3]; [7] 82% | [3]; [8] 96% | [3]; at 50.0 µM 87.8% | [4]; [8] 97% | [4]; at 50.0 µM 87.2% | [5]; [8] 86% | [5]; at 50.0 µM 86.9% | [6]; [7] 77% | [6]; [8] 96% | [6]; at 50.0 µM 87.8%

O=C1/C(=C(/Br)I)c2ccccc2-c2ccccc21
active: [1]; [7] 98% | [1]; [8] 87% | [2]; [7] 99% | [2]; [8] 91% | [3]; [7] 96% | [3]; [8] 94% | [4]; [8] 90% | [5]; [7] 99% | [5]; [8] 89% | [5]; at 50.0 µM 75.7% | [6]; [7] 99% | [6]; [8] 88%
inactive: [1]; at 50.0 µM 7.85% | [2]; at 50.0 µM 58.9% | [3]; at 50.0 µM 64.3% | [4]; [7] 53% | [4]; at 50.0 µM 44% | [6]; at 50.0 µM 59%

Cc1nc2c(Cl)cccc2c2ccccc12
inactive: [1]; [7] 14% | [2]; [7] 4% | [3]; [7] 5% | [4]; [7] -10% | [5]; [7] -1% | [6]; [7] 18%
active: [1]; [8] 94% | [1]; at 50.0 µM 94.2% | [2]; [8] 93% | [2]; at 50.0 µM 85.7% | [3]; [8] 95% | [3]; at 50.0 µM 87.5% | [4]; [8] 95% | [4]; at 50.0 µM 88% | [5]; [8] 95% | [5]; at 50.0 µM 93.4% | [6]; [8] 98% | [6]; at 50.0 µM 94.5%

CCc1ccc(C(=O)O)c2ccccc12
active: [1]; [8] 81% | [3]; [8] 72% | [6]; [8] 85%
inactive: [1]; [7] -8% | [1]; at 50.0 µM 68.1% | [2]; [7] 8% | [2]; [8] 48% | [2]; at 50.0 µM 24.9% | [3]; [7] -2% | [3]; at 50.0 µM 35.1% | [4]; [7] 8% | [4]; [8] 69% | [4]; at 50.0 µM 51.6% | [5]; [7] -6% | [5]; [8] 62% | [5]; at 50.0 µM 8.4% | [6]; [7] -1% | [6]; at 50.0 µM 51.6%

CC12CCC(O)CC1CCC1C2CCC2(C)C(NC(=O)N(CCCl)N=O)CCC12 (configuration not stated)
active: [1]; [8] 74% | [1]; at 50.0 µM 91.3% | [2]; [8] 78% | [2]; at 50.0 µM 80.5% | [3]; [8] 84% | [3]; at 50.0 µM 92.9% | [6]; [8] 94% | [6]; at 50.0 µM 94.5%
inactive: [1]; [7] 6% | [2]; [7] 2% | [3]; [7] -205% | [4]; [7] -1% | [4]; [8] 35% | [4]; at 50.0 µM 65.8% | [5]; [7] -7% | [5]; [8] 63% | [5]; at 50.0 µM 56.8% | [6]; [7] 46%
